These results are taken from the supplement of paper PMC13380429.

The assay concerns Vero E6 infected with SARS-CoV-2. As to the kind of experiment: inhibition of SARS-CoV-2 cytopathic effect; higher = more antiviral protection, active = above 15. Particulars: 48 h.

A number with no mark means an inactive call.

Turning to `Cc1ccc(S(=O)(=O)N2CCC[C@H]2c2ccc(F)cc2)cc1`, the “inhibition of SARS-CoV-2 cytopathic effect” value (from here on “inhibition”) (1 nM) was 0.31%; the “inhibition” value (8.33 nM) was -0.49%; the “inhibition” value (100 nM) is 0.49%; the “inhibition” value (833.33 nM) is 1.4%; the “inhibition” value (10000 nM) is 0.86%.

Consider `C[S+]([O-])CCCCN=C=S` (stereo not given) [sulforaphane], for which the “inhibition” value was -7.22% (1 nM); -6.04% (8.33 nM); -3.89% (100 nM); -3.35% (833.33 nM); 35.2% (active) (10000 nM).

With `Cc1cc(C(=O)Nc2cccc(C(=O)Nc3cccc(C(F)(F)F)c3)c2)on1`, the “inhibition” value by setting is: (1 nM) 0.37%; (8.33 nM) 3.92%; (100 nM) -2.18%; (833.33 nM) -1.26%; (10000 nM) -3.26%.

`N#CC1(c2ccc(NC(=O)c3cccnc3NCc3ccncc3)cc2)CCCC1` [apatinib]: the “inhibition” value runs as follows: (1 nM) 1.27%; (8.33 nM) 0.67%; (100 nM) 0.81%; (833.33 nM) 0.23%; (10000 nM) -0.18%.

As to `Nc1ccncc1` [dalfampridine], the “inhibition” value reads like this: (1 nM) 0.53%; (8.33 nM) 0.41%; (100 nM) 1.64%; (833.33 nM) 2.49%; (10000 nM) 1.18%.

For `Fc1ccc(CN2CCC(Nc3ccc(C(F)(F)F)nn3)CC2)cc1F`, the “inhibition” value (1 nM) is 0.35%; the “inhibition” value (8.33 nM) is 2.13%; the “inhibition” value (100 nM) was 2.17%; the “inhibition” value (833.33 nM) was 1.38%; the “inhibition” value (10000 nM) was -6.9%.

With `CCCCCCCCCCCC(=O)N(CCO)CCO` [lauric-diethanolamide], the “inhibition” value was 1.82% (1 nM); 1.8% (8.33 nM); -1.44% (100 nM); 1.01% (833.33 nM); -2.1% (10000 nM).

Turning to `Oc1cc(O)c2cc(O)c(-c3cc(O)c(O)c(O)c3)[o+]c2c1` [delphinidin], the “inhibition” value is, setting by setting: (1 nM) -3.03%; (8.33 nM) -3.65%; (100 nM) -0.94%; (833.33 nM) -1.2%; (10000 nM) -3.76%.
